Test in all cases: NCI-60 one-dose screen, 48 h (100 = growth as untreated, 0 = no growth, -100 = all killed)
What all share (conditions): 10 µM unless noted

For assay [1], the system named is SR leukemia.
Assay [2] has as its system RPMI-8226 leukemia.
In assay [3] the test system is OVCAR-8 ovarian.
Assay [4] concerns OVCAR-5 ovarian.
Assay [5] relates to OVCAR-4 ovarian.
Assay [6] concerns SK-OV-3 ovarian.
Assay [7] concerns IGROV1 ovarian.
Assay [8] has as its system OVCAR-3 ovarian.
Assay [9] deals with HS 578T breast.
For assay [10], the system named is NCI/ADR-RES ovarian.
In assay [11] the test system is T-47D breast.
Assay [12] deals with BT-549 breast.
For assay [13], the system named is SW-620 colon.
Assay [14] relates to MCF7 breast.
Assay [15] concerns HCT-116 colon.
For assay [16], the system named is HCC-2998 colon.
The test system of assay [17] is KM12 colon.
The subject of assay [18] is MDA-MB-435 melanoma.

Structures are written as SMILES. This is part of a sample that, as a whole, favours compounds with a hit. Of some 83,000 tested, about 20% had one in any assay.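 For each line, cells grew in 96-well plates with the test compound present at a single concentration for 48 hours.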 A number with no mark means an inactive call. Calls of active or inactive are those of the source. How the source made its calls: active means growth percent below 10; inactive means the rest.

Regarding `O=C(CCCCCCN1CC(=O)N2[C@@H](c3cccc(Cl)c3)c3[nH]c4ccccc4c3C[C@H]2C1=O)NO`, the growth in assay [1] is 39.5%; in [2], 15%; in [3] it was 34.8%; in assay [4], 54.3%; in [5], 61%; in assay [6], 51.8%. Besides, the growth in assay [7] was 4.61% (active); in [8], 36.3%; in [9], 69.3%; in assay [10], 94.3%; in assay [11] it was 19.6%; in assay [12], 82.7%. Also, the growth in assay [13] is 26.3%; in [14], 38%; in assay [15] it was 14.8%; in assay [16], 72.1%; in [17] it was 54.9%.
On to `COc1ccc(NC(=O)[C@H](C)NC(=O)OC(C)(C)C)cc1C(=O)Nc1cccc(-c2cc(=O)c3c(OC)c(OC)c(OC)cc3o2)c1`, for which the growth in [1] is 8.47% (active); in [2], -39.4% (active); in [3], -27.5% (active); in assay [4] it was 3.94% (active); in assay [5], 21.3%; in [6] it was -17.8% (active). Besides, the growth in assay [7] was 11.5%; in [9] it was -9.5% (active); in assay [10], 61.4%; in assay [11], -24.7% (active); in [12] it was -85% (active); in assay [18] it was 7.35% (active). The growth is -25.6% (active) in [13]; -9.71% (active) in assay [14]; -61.7% (active) in assay [15]; -60.8% (active) in assay [16]; -36.4% (active) in assay [17].
Regarding `COc1cc(/C=N/n2cnc3oc(-c4ccccc4)cc3c2=N)cc(CN2CCN(C)CC2)c1O`, the growth is 35.2% in assay [1]; 95.8% in assay [2]; 93.9% in assay [3]; 105% in assay [4]; 97.7% in [5]; 91.3% in assay [6]. The growth was 61.7% in assay [7]; 110% in [8]; 68% in assay [9]; 98.7% in assay [10]; 99.4% in assay [11]; 120% in assay [12]. The growth in assay [13] was 101%; in [14], 89.3%; in assay [15], 80.6%; in assay [16], 108%; in [17], 87.2%.
As to `CS(=O)(=O)c1ccc(-c2nn(-c3ccccc3)cc2/C=N/NC(=O)c2ccncc2)cc1`, the growth in assay [1] is 87%; in [2], 115%; in assay [3] it was 101%; in assay [4], 107%; in assay [5] it was 104%; in assay [6], 109%. For the same molecule, the growth in assay [7] is 104%; in [8] it was 109%; in assay [9], 108%; in assay [10], 94.7%; in assay [11], 90.8%; in [12], 97.1%. Also, the growth in assay [18] was 85.4%; in assay [13], 102%; in [15] it was 107%; in [16], 102%; in assay [17], 90.7%.
With `CCCCCCNC(=O)Oc1ccc(/C(=C(/C)c2ccccc2)c2ccc(OCCN(C)C)cc2)cc1`, the growth is -27.8% (active) in assay [1]; 50.5% in [2]; 73.6% in assay [3]; 73% in assay [4]; 73.6% in [5]; 93.2% in assay [6]. Besides, the growth in [7] was 66.3%; in assay [9] it was 64.5%; in assay [10], 71.2%; in assay [11], 33.1%; in assay [12], 75.3%; in assay [18] it was 53%. The growth was 27.3% in assay [13]; 18% in assay [14]; 22.6% in assay [15]; 69.3% in [16]; 66.2% in assay [17].
As to `CCN(CC)CCCC(C)NCC(=O)NC(c1ccc2c(c1)OCO2)c1cc(Cl)c2cccnc2c1O` (stereo not drawn), the growth was 39.2% in assay [1]; 27.9% in assay [2]; 25.2% in assay [3]; 40.6% in [4]; 11.5% in assay [5]; 40.6% in assay [6]. Further, the growth in [7] was 20.9%; in [8] it was 10.8%; in [9], 79.7%; in assay [10], 38.6%; in [11], 40.1%; in assay [12], 79%. Further, the growth in assay [18] was 8.56% (active); in assay [13] it was 24.2%; in assay [15] it was 7.29% (active); in assay [16], -11.4% (active); in assay [17], 9.46% (active).
For the molecule `O=c1oc2ccc(-c3ccc(F)cc3F)cc2c(=O)n1-c1ccc(F)c(F)c1`, the growth in [1] is 27.5%; in assay [2], -19.1% (active); in assay [3] it was 8.19% (active); in assay [4], 12.9%; in [5] it was 9.07% (active); in [6], 6.15% (active). For the same molecule, the growth in assay [7] is 15.1%; in assay [8], 5.59% (active); in assay [9], 1.72% (active); in assay [10], 3.65% (active); in [11], 9.12% (active); in assay [12], -2.01% (active). Moreover, the growth in assay [13] was 12.7%; in assay [15], 6.87% (active); in assay [16], 14.5%; in [17], 3.33% (active).
Take `C#C[C@]1(O)CC[C@H]2[C@@H]3CC=C4c5sc(Nc6cccc(C)n6)nc5CC[C@]4(C)[C@H]3CC[C@@]21C`: the growth is -25% (active) in assay [1]; -33.2% (active) in assay [2]; 39% in [3]; 56.4% in [4]; 56.6% in assay [5]; -7.51% (active) in assay [6]. Besides, the growth in assay [7] was 45.5%; in assay [9], -15.8% (active); in [10], 38.5%; in assay [11] it was 37.7%; in assay [12] it was 23.1%; in assay [18] it was -41.5% (active). The results for the growth in assay [13], in [14] and in assay [15] were -22.6% (active), -41.5% (active) and 14.4%, respectively.
With `COc1ccc(-c2nc(SCC(C)C)nc(N/N=C\c3cccc([N+](=O)[O-])c3)c2C#N)cc1`, the growth in [1] is 43.5%; in [2], 66.9%; in assay [3], 25.5%; in assay [4], 71.5%; in assay [5] it was 38.7%; in assay [6] it was 74%. In addition, the growth in assay [7] was 31.4%; in assay [9] it was 43%; in [10], 51.5%; in assay [11], 64%; in assay [12], 64.1%; in assay [18], 67.3%. Besides, the results for the growth in [13], in assay [14] and in assay [15] were 56.9%, 61.6% and 30.1%, respectively.

Source of the values: PubChem BioAssay (NCI).
